Test results: PubChem BioAssay (NCATS)
Records with an inconclusive call do not appear. Unmarked numbers belong to inactive results. Active and inactive are the calls of the source. The call rests on the fitted dose curve; in most records, active means well fitted cell-killing curve with a large enough effect; inconclusive means small, poorly fitted or top-dose-only effect, or effect the other way; inactive means flat fitted curve, though single readings scatter.

The compounds below were run on Tov112D (assay: Primary qHTS to identify gynecologic anti-cancer compounds using libraries of approved drugs and bioactive compounds (AID 1345084; further: nearly all actives have a fitted effect of over 55% in size)). Conditions: Gynecologic cancer cell panel viability, ATPlite luminescence, 48 h; series mostly up to 57.5 µM; activity change, negative = cytotoxicity: at the top concentration.
Procedure, shortened: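 48 h compound exposure at 37 C, 5% CO2; five-point qHTS. ATPlite luminescence readout of cell ATP.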
On the % scale 0 is the no-effect control and ±100 the full control effect; potency means the concentration at half of the fitted maximal effect.

SMILES | activity change, negative = cytotoxicity | Potency
C=C1[C@@H]2CC[C@@H]3[C@@](CCC4C(C(=O)O)(C(=O)O)C[C@@H](O[C@@H]5O[C@H](CO)[C@@H](O)[C@H](O)[C@H]5OC(=O)CC(C)C)C[C@]43C)(C2)[C@H]1O (stereo partly drawn) | -35.7% [at 25.3 µM] | –
N[C@@]1(C(=O)O)CC[C@H]2[C@H](C(=O)O)[C@H]21 | 8.95% | –
C[C@@H]1O[C@@H](O[C@H]2[C@@H]3C=CO[C@@H](O[C@@H]4O[C@H](CO)[C@@H](O)[C@H](O)[C@H]4O)[C@@H]3[C@@]3(CO)O[C@@H]23)[C@H](OC(=O)/C=C/c2ccccc2)[C@H](O)[C@H]1O | -2.06% [at 25.3 µM] | –
C[C@@H]1CC[C@]2(C(=O)O[C@@H]3O[C@H](CO)[C@@H](O)[C@H](O)[C@H]3O)CC[C@]3(C)C(=CCC4[C@@]5(C)C[C@@H](O)[C@H](O)[C@](C)(C(=O)O)C5CC[C@]43C)[C@@H]2[C@]1(C)O (stereo partly drawn) | 8.72% [at 25.3 µM] | –
C=C1CN(Cc2ccc(C(=O)Nc3ccccc3N)cc2)C(=O)c2ccccc21 | – | 3.98 µM (active)
COc1ccc(C(=O)n2c(C)c(Cc3cccc(O[C@@H](C)C(=O)O)c3)c3cc(OC(F)(F)F)ccc32)cc1 | 11.9% | –
Cc1ccc([N+](=O)[O-])cc1S(=O)(=O)N(C)/N=C/c1cnc2ccc(Br)cn12 | – | 0.355 µM (active)
C[C@@H]1O[C@@H](O[C@@H]2[C@@H](O)[C@H](O[C@H]3CC[C@@]4(C)C(CC[C@]5(C)C4CC=C4[C@@H]6CC(C)(C)CC[C@]6(C(=O)O[C@@H]6O[C@H](CO)[C@@H](O)[C@H](O)[C@H]6O)CC[C@]45C)C3(C)C)O[C@H](C(=O)O)[C@H]2O)[C@H](O)[C@H](O)[C@H]1O (stereo partly drawn) | 5.96% [at 11.6 µM] | –
CCOC(=O)C(CCc1ccccc1)NC(C)C(=O)N1C(=O)N(C)CC1C(=O)O (stereo not drawn) | -1.5% | –
CC1=CCC2C(C)(C)CCC[C@]2(C)[C@@]12CC[C@](C)(CC(=O)O)O2 (stereo partly drawn) | -24.8% [at 38.5 µM] | –
CC1CCC2C(C)(C)[C@@H](O)CC[C@]2(C)C12Cc1c(O)cc3c(c1O2)CN(C(CCC(=O)O)C(=O)O)C3=O (stereo partly drawn) | 3.05% [at 25.3 µM] | –
Cc1cc(NC(=O)Nc2ccc(F)c(F)c2)n(-c2ccccc2)n1 | 3.69% | –
CC(/C=C/C1=CC2=CC(=O)C(C)(O)C(O)C2=CO1)=C\C(C)CCO (stereo not drawn) | -4.54% [at 38.5 µM] | –
CO[C@H]1C[C@@H]2CC[C@@H](C)[C@@](O)(O2)C(=O)C(=O)N2CCCC[C@H]2C(=O)O[C@H]([C@H](C)C[C@@H]2CC[C@H](n3cnnn3)[C@H](OC)C2)CC(=O)[C@H](C)/C=C(\C)[C@@H](O)[C@@H](OC)C(=O)[C@H](C)C[C@H](C)/C=C/C=C/C=C/1C | -28.9% [at 25.3 µM] | –
Cn1c(=O)cc(N2CCCC(N)C2)n(Cc2cc(F)ccc2C#N)c1=O (stereo not drawn) | -2.37% | –
COc1c(Nc2ncc(Cl)c(N[C@H]3[C@@H](C(N)=O)[C@@H]4C=C[C@H]3C4)n2)ccc2c1CC[C@@H](N1CCOCC1)CC2 | 4.09% | –
CNC(=S)NS(=O)(=O)c1cc(CCNC(=O)c2cc(Cl)ccc2OC)ccc1OC | 17.2% | –
COc1ccc(CC2NCCc3c2[nH]c2ccc(C)cc32)cc1OC (stereo not drawn) | -0.556% | –
O=C(/C=C/c1cccc(S(=O)(=O)Nc2ccccc2)c1)NO | – | 3.98 µM (active)

SMILES | activity change, negative = cytotoxicity | Potency
Cc1cccc(C)c1-n1c(=O)c2cnc(Nc3ccc(N4CCN(C)CC4)cc3)nc2n2c3ccccc3nc12 | – | 8.91 µM (active)
NC1CCC(Nc2cc(-c3cccc(NCc4cccc(F)c4)n3)c(Cl)cn2)CC1 (stereo not drawn) | – | 0.891 µM (active)
C=C[C@]1(C)C[C@H](O)[C@@H]2[C@H](OC(=O)[C@@H]2C)C1/C(C)=C/O[C@@H]1O[C@H](CO)[C@@H](O)[C@H](O)[C@H]1O (stereo partly drawn) | -0.861% [at 25.3 µM] | –
C[C@H](NC(c1cccc(C[P+](=O)O)c1)[C@H](C)O)c1ccc(Cl)c(Cl)c1 (stereo partly drawn) | 14% | –
O=C(N/N=C/c1ccc(O)c(O)c1)c1cc2ccccc2cc1O | -25.4% [at 25.3 µM] | –
CO[C@H]1C[C@@H]2CC[C@@H](C)[C@@](O)(O2)C(=O)C(=O)N2CCCC[C@H]2C(=O)O[C@H]([C@H](C)C[C@H]2CC[C@@H](OP(C)(C)=O)[C@H](OC)C2)CC(=O)[C@H](C)/C=C(\C)[C@@H](O)[C@@H](OC)C(=O)[C@H](C)C[C@H](C)/C=C/C=C/C=C/1C | -18.9% [at 38.5 µM] | –
CC(C)=CCC/C(C)=C/CO[C@@H]1O[C@H](CO)[C@@H](O)[C@H](O)[C@H]1O | 3.26% [at 38.5 µM] | –
O=C(O)CCCCCC[C@H]1C(=O)NC(=O)N1CC[C@@H](O)C1CCCCC1 | 12.1% | –
CCC(O)(C(=O)OCc1ccccc1NC(=O)CCC(=O)O)C(C)O (stereo not drawn) | -7.08% [at 38.5 µM] | –
COC(=O)C[C@H]1[C@]2(C)C3=C(C)[C@H](c4ccoc4)C[C@H]3O[C@@H]2[C@H](OC(C)=O)C2[C@](C)(C(=O)OC)C=CC(=O)[C@@]21C (stereo partly drawn) | 1.09% [at 25.3 µM] | –
C=C(C(=O)O)[C@H]1C[C@]2(C)[C@@H](O)CC[C@]23O[C@H]1C[C@@H]3C | 6.81% | –
COc1c(/C=C/C(C)(C)O)ccc2c1C(=O)OCc1cc(C)cc(O)c1O2 | -10.4% [at 38.5 µM] | –
Cc1cc(C)c(CNC(=O)c2cc(-c3ccc(CN4CCOCC4)cc3)cc3c2cnn3C2CCCC2)c(=O)[nH]1 | 6.14% | –
O=C(O)c1ccc(CN2CCC(CN[C@@H]3C[C@H]3c3ccccc3)CC2)cc1 | 6.95% | –
COc1ccc(N2CCOCC2)c2sc(NC(=O)N3CCC(C)(O)CC3)nc12 | 4.39% | –
CCC(COC)n1nnc2c(Nc3ccc(OC)cc3C)nc(C)cc21 (stereo not drawn) | 11% | –
CC(=O)OC1C[C@@]2(C)[C@@H](CC[C@@H](C)[C@]23Cc2c(O)cc4c(c2O3)CNC4=O)C(C)(C)[C@@H]1O (stereo partly drawn) | -8.21% [at 25.3 µM] | –
OC/C=C/C=C/[C@H]1Cc2cc(O)cc(O)c2O1 | 0.297% | –
C/C=C/C1=CC2=C(CO1)C(=O)C(C)(O)C(OC(=O)c1c(C)cc(OC)cc1O)C2 (stereo not drawn) | -0.135% [at 38.5 µM] | –
